# Records with an inconclusive call do not appear. Calls of active or inactive are those of the source. Rule for the calls: active = hit-call score of the fitted dose curve at least 0.9, where 1 is the maximum; inconclusive = response in the unintended direction; inactive = score below 0.9.
# Assays:
# NCBI gene 100848466 = assay: NVS_NR_bPR: NovaScreen (NVS) Nuclear Receptor Binding Assay for bovine Progextron Receptor (PR) (AID 2283343);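 for AC50: actives lower bound radioligand signal below DMSO meaning displacement of the label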
# Method in brief: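 Scintillation counts of bound radioligand were read 18 hours after chemical addition to membranes extracted from bovine uterus. Displacement was scored as loss of signal relative to DMSO controls. Screening began at 25 uM in duplicate.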
# [1] = target: Estrogen receptor beta (Homo sapiens) (UniProt Q92731); assay: OT_ER_ERbERb_0480: Odyssey Thera (OT) 8-hour HEK293T Protein-Complementation Assay for Estrogen Receptor-beta/-beta Homodimer (AID 2283357);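 note: active means signal gain over DMSO baseline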
# Method in brief: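 Homodimerization of ER-beta LBD measured by protein-fragment complementation in HEK293T; 8 h dosing; fixed, Draq5 counterstain; fluorescence intensity gain over DMSO baseline, positive fitting direction; laser scanning cytometry.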
# PGR (gene 5241) = PGR (gene 5241) (UniProt P06401); assay: NVS_NR_hPR: NovaScreen (NVS) Nuclear Receptor Binding Assay for human Progestron Receptor (PR) (AID 2283360);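 note: active means loss of bound radioligand signal versus DMSO baseline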
# Method in brief: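 T47D-derived receptor preparation, cell-free, with tritiated or iodinated radioligand displacement measured by scintillation 18 h post-dosing. Single 25 uM duplicate screen, then concentration series; signal loss relative to DMSO.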
# [2] = target: human Thyroid Receptor Alpha (TRa), THRA (gene 7067) (UniProt P10827); assay: NVS_NR_hTRa_Antagonist: NovaScreen (NVS) Nuclear Receptor Binding Assay for human Thyroid Receptor Alpha Antagonism (TRa) (AID 2283362);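 note: activity is loss of signal relative to DMSO baseline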
# Method in brief: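 Chemicals were first screened in duplicate at 25 uM, then actives were retested in concentration series. Binding to the extracted receptor was measured 1 h after dosing by AlphaLISA chemiluminescence, with decreased signal versus DMSO scored as activity.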
# [3] = target: rat Mineralocorticoid Receptor (MR), Nr3c2 (gene 25672) (UniProt P22199); assay: NVS_NR_rMR: NovaScreen (NVS) Nuclear Receptor Binding Assay for rat Mineralocorticoid Receptor (MR) (AID 2283355)
# Method in brief: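 Radioligand displacement, scintillation readout; tissue source adrenalectomized rat brain supernatant. Read 24 h post-dose. Screened in duplicate at 25 uM, DMSO negative control, controls on every plate; actives re-run in concentration series.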
# [4] = target: Bile acid receptor (Homo sapiens) (UniProt Q96RI1); assay: NVS_NR_hFXR_Antagonist: NovaScreen (NVS) Nuclear Receptor Binding Assay for human Farnesoid X Receptor Antagonism (FXR) (AID 2283350)
# Method in brief: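 Antagonist-format time-resolved FRET binding assay with extracted human receptor protein, read 1 hour after compound addition. Compounds first screened at 25 uM in duplicate, then actives tested in concentration series, with loss of signal relative to DMSO.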
# [5] = target: Retinoic acid receptor alpha (Homo sapiens) (UniProt P10276); assay: NVS_NR_hRAR_Antagonist: NovaScreen (NVS) Nuclear Receptor Binding Assay for human Retinoic Acid Alpha Receptor Antagonism (RAR) (AID 2283358)
# Method in brief: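 Read-out: time-resolved FRET binding signal, 2 h post-dose, cell-free extracted protein. Antagonism scored as signal loss versus DMSO negative control. Primary single-concentration screen at 25 uM in duplicate; concentration series for actives.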
# [6] = target: rat Glutamate, MK-801 Agonist Site (GluNMDA_MK801), Grin1 (gene 24408) (UniProt P35439); assay: NVS_LGIC_rGluNMDA_MK801_Agonist: NovaScreen (NVS) Ligand-Gated Ion Channel Assay for rat Glutamate, MK-801 Agonist Site (GluNMDA_MK801) (AID 2283340)
# Method in brief: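 Rat forebrain membrane preparation; MK-801-site radioligand binding read by filtration and scintillation after 1.5 h. Single-point 25 uM duplicate screen, followed by singleton concentration series to 50 uM max; DMSO baseline.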
# [7] = target: Androgen Receptor/SRC-1 Co-activator, AR (gene 367) (UniProt P10275); assay: OT_AR_ARSRC1_0960: Odyssey Thera (OT) 16-hour HEK293T Protein-Complementation Assay for Androgen Receptor/SRC-1 Co-activator (AID 2283353);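 note: actives raise the signal above DMSO so potency reflects increased AR and SRC-1 complex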
# Method in brief: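 Stable HEK293T line carries AR and SRC-1 each linked to a Venus fragment; chemicals are applied for 16 h, cells imaged at two wavelengths, and the 488 nm nucleus/cytoplasm ratio is taken as the signal, rising relative to DMSO.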
# [8] = target: Androgen Receptor/SRC-1 Co-activator, AR (gene 367) (UniProt P10275); assay: OT_AR_ARSRC1_0480: Odyssey Thera (OT) 8-hour HEK293T Protein-Complementation Assay for Androgen Receptor/SRC-1 Co-activator (AID 2283354);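 note: hits raise the complementation signal above DMSO so AC50 marks enhancers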
# Method in brief: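 Split-Venus PCA, stable HEK293T, AR/SRC-1 fusions; 8 h exposure. Readout: 488nm N/C fluorescence ratio, ≥400 cells/image; fitted upward vs DMSO baseline.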
# [9] = target: Bile acid receptor (Homo sapiens) (UniProt Q96RI1); assay: NVS_NR_hFXR_Agonist: NovaScreen (NVS) Nuclear Receptor Binding Assay for human Farnesoid X Receptor Agonism (FXR) (AID 2283347)
# Method in brief: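 Agonist-mode FXR assay read by time-resolved FRET 1 h after compound addition, using isolated human receptor protein without cells. Duplicate 25 uM single-point primary screen, concentration series for confirmed actives; DMSO as baseline.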
# [10] = target: Estrogen receptor (Homo sapiens) (UniProt P03372); assay: OT_ER_ERaERa_0480: Odyssey Thera (OT) 8-hour HEK293T Protein-Complementation Assay for Estrogen Receptor-alpha/-alpha Homodimer (AID 2283351);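 note: rise in fluorescence from reassembled reporter fragments on ERα LBD homodimer in nucleus or whole cell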
# Method in brief: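 Cells were treated for 8 hours, then imaged on a laser scanning plate cytometer. Complementation of reporter fragments fused to the human ERα ligand-binding domain (residues 310-547) in HEK293T gave fluorescence, and gain of signal over vehicle was fitted.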
# [11] = target: T1, Estrogen receptor (Homo sapiens) + Estrogen receptor beta (Homo sapiens) (UniProt P03372+Q92731); assay: OT_ER_ERaERb_0480: Odyssey Thera (OT) 8-hour HEK293T Protein-Complementation Assay for Estrogen Receptor-alpha/-beta Heterodimer (AID 2283352)
# Method in brief: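 Increase in mean fluorescence intensity, measured by laser scanning plate cytometry, reported ER-alpha/ER-beta LBD complementation in HEK293T cells after 8 h chemical exposure. DMSO served as baseline; basal signal is low, punctate and cytoplasmic.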
# [12] = target: T1, Estrogen receptor (Homo sapiens) + Estrogen receptor beta (Homo sapiens); assay: OT_ER_ERaERb_1440: Odyssey Thera (OT) 24-hour HEK293T Protein-Complementation Assay for Estrogen Receptor-alpha/-beta Homodimer (AID 2283356);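 note: heteromer of ER alpha and ER beta binding domains; hits raise reporter fluorescence and both agonists and antagonists give an increase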
# Method in brief: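 Heterodimerisation of ERα (aa 310-547) and ERβ (aa 263-489) ligand binding domains was tracked as fluorescence gain in stably transfected HEK293T cells following 24 h dosing, normalised to DMSO controls.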
# [13] = system: guinea pig Histamine Receptor (H2), gene 100729734; assay: NVS_GPCR_gH2: NovaScreen (NVS) G Protein-Coupled Receptor Assay for guinea pig Histamine Receptor (H2) (AID 2283342)
# Method in brief: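 Guinea pig striatal membrane preparation with specific radioligand; bound counts measured by filtration and scintillation 1 h post-dosing, DMSO as baseline. Chemicals passing a 25 uM duplicate screen were titrated to a 50 uM maximum.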
# [14] = target: bovine Estrogen Receptor (ER), ESR1 (gene 407238) (UniProt P49884); assay: NVS_NR_bER: NovaScreen (NVS) Nuclear Receptor Binding Assay for bovine Estrogen Receptor (ER) (AID 2283345);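 note: actives lower the bound radioligand count which means they displace the ER ligand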
# Method in brief: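 Displacement of a radioligand from estrogen receptor in bovine uterine membrane preparations; scintillation signal taken at 18 hours, DMSO as baseline. Single-concentration duplicates (25 uM) preceded concentration-response follow-up of actives.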
# Estrogen receptor (Homo sapiens), sequence (P03372 whole entry, looked up, the tested form may be a part): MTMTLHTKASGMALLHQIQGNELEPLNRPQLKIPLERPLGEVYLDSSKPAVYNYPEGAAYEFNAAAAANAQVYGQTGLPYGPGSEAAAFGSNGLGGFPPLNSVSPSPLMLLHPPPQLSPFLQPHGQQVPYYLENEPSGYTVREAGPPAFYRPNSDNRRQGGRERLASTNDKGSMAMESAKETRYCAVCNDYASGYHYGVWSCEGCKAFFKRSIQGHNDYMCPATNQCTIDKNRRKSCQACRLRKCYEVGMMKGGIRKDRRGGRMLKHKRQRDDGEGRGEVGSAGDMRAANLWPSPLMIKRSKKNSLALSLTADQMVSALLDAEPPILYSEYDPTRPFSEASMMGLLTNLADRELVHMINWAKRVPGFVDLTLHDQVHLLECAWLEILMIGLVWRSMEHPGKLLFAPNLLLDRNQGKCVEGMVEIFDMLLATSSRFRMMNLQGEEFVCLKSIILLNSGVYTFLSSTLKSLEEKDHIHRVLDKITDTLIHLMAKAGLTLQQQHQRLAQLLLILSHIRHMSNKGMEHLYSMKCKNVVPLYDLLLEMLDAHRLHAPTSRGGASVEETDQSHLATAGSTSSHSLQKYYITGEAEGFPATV
# human Thyroid Receptor Alpha (TRa), THRA (gene 7067), sequence (P10827 whole entry, looked up): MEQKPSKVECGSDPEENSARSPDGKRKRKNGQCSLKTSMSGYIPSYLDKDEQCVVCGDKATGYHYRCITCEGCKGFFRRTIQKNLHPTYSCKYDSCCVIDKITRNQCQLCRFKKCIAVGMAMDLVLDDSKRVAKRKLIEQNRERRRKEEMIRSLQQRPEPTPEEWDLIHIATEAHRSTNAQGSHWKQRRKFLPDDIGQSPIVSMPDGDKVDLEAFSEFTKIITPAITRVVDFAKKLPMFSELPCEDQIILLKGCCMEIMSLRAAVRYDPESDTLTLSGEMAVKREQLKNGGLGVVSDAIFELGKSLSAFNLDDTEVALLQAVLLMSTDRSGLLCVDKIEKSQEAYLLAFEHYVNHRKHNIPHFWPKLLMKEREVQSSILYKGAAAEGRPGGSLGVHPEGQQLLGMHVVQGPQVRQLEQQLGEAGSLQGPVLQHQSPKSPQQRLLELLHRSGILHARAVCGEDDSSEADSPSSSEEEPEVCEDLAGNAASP
# Retinoic acid receptor alpha (Homo sapiens), sequence (P10276 whole entry, looked up): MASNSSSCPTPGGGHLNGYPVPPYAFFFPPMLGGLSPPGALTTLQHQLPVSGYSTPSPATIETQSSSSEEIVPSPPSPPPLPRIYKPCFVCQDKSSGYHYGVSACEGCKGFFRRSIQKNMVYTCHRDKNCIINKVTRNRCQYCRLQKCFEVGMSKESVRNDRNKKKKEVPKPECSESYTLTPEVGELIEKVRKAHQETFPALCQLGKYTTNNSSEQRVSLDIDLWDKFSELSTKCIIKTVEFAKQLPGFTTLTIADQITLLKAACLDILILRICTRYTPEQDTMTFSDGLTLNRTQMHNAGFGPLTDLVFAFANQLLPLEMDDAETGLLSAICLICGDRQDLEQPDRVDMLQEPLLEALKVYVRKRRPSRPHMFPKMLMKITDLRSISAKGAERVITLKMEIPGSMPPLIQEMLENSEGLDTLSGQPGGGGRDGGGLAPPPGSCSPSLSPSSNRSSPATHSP
# Estrogen receptor beta (Homo sapiens), sequence (Q92731 whole entry, looked up, the tested form may be a part): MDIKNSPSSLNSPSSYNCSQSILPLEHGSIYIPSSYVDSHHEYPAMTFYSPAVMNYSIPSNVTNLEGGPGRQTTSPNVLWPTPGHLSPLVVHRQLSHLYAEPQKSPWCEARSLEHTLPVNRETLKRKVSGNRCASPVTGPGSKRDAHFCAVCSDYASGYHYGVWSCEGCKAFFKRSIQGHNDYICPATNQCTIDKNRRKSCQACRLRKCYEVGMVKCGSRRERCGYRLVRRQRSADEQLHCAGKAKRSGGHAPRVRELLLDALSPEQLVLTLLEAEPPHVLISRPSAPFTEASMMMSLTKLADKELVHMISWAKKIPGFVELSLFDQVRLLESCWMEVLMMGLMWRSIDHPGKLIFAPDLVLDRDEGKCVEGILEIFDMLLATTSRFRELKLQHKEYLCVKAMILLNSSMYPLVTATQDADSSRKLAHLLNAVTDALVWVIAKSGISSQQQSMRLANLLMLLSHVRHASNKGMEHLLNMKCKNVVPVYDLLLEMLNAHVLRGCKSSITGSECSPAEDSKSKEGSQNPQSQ
# PGR (gene 5241), sequence (P06401 whole entry, looked up): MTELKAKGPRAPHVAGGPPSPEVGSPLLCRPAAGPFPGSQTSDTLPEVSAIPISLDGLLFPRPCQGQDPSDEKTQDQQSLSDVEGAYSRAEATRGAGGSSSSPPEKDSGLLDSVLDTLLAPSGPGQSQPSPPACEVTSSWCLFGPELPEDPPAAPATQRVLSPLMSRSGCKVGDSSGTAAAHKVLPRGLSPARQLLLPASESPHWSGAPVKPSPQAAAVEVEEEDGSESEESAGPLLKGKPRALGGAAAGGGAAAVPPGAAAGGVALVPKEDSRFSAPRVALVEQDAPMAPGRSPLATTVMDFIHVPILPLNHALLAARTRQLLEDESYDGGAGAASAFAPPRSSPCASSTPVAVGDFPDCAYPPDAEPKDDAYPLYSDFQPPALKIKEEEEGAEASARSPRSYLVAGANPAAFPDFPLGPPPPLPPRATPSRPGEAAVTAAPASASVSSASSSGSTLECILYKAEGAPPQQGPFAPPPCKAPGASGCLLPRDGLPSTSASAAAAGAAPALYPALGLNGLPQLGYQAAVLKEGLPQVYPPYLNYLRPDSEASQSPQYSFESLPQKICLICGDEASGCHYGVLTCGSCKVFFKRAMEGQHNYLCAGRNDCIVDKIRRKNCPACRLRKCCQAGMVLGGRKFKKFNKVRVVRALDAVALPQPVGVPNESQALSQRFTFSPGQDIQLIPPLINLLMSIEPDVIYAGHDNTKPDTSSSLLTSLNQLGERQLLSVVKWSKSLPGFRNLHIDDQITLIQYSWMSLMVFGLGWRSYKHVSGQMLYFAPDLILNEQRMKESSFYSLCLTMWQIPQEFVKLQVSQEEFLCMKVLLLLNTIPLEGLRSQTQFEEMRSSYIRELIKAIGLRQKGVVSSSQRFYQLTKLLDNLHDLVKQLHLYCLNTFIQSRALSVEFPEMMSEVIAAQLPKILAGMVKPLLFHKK
# Bile acid receptor (Homo sapiens), sequence (Q96RI1 whole entry, looked up): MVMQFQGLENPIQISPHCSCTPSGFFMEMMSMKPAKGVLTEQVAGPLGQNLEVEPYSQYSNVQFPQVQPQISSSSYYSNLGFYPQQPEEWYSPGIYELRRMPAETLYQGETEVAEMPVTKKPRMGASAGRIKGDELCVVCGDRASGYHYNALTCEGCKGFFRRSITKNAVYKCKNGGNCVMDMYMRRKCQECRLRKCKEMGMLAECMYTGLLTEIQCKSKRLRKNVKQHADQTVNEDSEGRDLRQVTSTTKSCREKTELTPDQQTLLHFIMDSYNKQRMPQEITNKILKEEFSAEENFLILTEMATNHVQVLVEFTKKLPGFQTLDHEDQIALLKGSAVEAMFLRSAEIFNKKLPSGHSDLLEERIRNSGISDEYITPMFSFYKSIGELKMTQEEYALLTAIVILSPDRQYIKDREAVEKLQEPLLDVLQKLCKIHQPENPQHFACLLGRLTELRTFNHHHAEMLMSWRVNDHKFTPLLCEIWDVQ
# Androgen Receptor/SRC-1 Co-activator, AR (gene 367), sequence (P10275 whole entry, looked up, the tested form may be a part): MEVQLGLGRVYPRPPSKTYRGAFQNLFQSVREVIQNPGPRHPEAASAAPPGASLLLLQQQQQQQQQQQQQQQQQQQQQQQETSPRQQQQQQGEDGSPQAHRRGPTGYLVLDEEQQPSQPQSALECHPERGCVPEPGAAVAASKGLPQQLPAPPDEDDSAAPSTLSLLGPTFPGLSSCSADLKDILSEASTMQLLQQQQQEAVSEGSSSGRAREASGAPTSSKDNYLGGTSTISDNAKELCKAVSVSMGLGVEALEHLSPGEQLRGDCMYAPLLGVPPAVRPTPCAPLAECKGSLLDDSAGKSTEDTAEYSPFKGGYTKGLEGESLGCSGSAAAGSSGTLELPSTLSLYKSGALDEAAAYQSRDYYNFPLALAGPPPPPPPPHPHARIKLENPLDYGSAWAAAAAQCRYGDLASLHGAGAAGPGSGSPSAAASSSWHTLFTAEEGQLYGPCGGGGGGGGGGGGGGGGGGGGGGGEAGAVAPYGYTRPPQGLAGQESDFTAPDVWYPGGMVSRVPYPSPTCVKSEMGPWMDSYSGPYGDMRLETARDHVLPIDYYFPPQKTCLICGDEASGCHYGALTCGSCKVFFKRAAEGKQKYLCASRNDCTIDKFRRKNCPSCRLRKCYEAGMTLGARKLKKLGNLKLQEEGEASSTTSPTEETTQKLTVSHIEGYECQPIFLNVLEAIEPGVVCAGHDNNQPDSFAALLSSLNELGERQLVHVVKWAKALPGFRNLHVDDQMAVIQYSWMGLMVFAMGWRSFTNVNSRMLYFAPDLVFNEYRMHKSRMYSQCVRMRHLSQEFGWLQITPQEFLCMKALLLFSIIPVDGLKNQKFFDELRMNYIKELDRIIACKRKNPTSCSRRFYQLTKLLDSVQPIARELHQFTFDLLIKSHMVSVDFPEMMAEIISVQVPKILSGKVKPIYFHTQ
# T1 sequence (P03372 whole entry, looked up, the tested form may be a part): as the sequence (P03372 whole entry, looked up, the tested form may be a part) above
# T1 sequence (Q92731 whole entry, looked up, the tested form may be a part): as the sequence (Q92731 whole entry, looked up, the tested form may be a part) above
smiles,measurement,setting,value
CCC(CC)Nc1c([N+](=O)[O-])cc(C)c(C)c1[N+](=O)[O-],AC50,NCBI gene 100848466,40.1 µM (active)
same,AC50,[1],12.6 µM (active)
same,outcome,PGR (gene 5241),inactive
same,outcome,[2],inactive
CCOP(=S)(OCC)Oc1ccc([N+](=O)[O-])cc1,AC50,NCBI gene 100848466,2.23 µM (active)
same,outcome,[3],inactive
same,AC50,PGR (gene 5241),14.6 µM (active)
same,outcome,[2],inactive
CNc1cnn(-c2cccc(C(F)(F)F)c2)c(=O)c1Cl,outcome,NCBI gene 100848466,inactive
same,outcome,[4],inactive
same,outcome,[1],inactive
same,outcome,[5],inactive
same,outcome,PGR (gene 5241),inactive
CCOP(=S)(OCC)Oc1ccc2c(C)c(Cl)c(=O)oc2c1,AC50,NCBI gene 100848466,1.01 µM (active)
same,AC50,PGR (gene 5241),1.13 µM (active)
CCc1cccc(C)c1N(C(=O)CCl)C(C)COC (stereo unspecified),outcome,[6],inactive
same,outcome,NCBI gene 100848466,inactive
same,outcome,[1],inactive
same,outcome,[5],inactive
CSc1nnc(C(C)(C)C)c(=O)n1N,outcome,[4],inactive
same,outcome,[1],inactive
same,outcome,[5],inactive
CCCOCC(=Nc1ccc(Cl)cc1C(F)(F)F)n1ccnc1,outcome,NCBI gene 100848466,inactive
same,outcome,[1],inactive
same,outcome,PGR (gene 5241),inactive
C=C(C)[C@H]1Cc2c(ccc3c2O[C@@H]2COc4cc(OC)c(OC)cc4[C@@H]2C3=O)O1,outcome,NCBI gene 100848466,inactive
same,outcome,[4],inactive
same,AC50,[7],0.088 µM (active)
same,AC50,[8],0.973 µM (active)
same,outcome,PGR (gene 5241),inactive
same,outcome,[2],inactive
CCOP(=S)(OCC)Oc1cc(C)nc(C(C)C)n1,outcome,NCBI gene 100848466,inactive
same,outcome,PGR (gene 5241),inactive
Nc1c(Cl)cc([N+](=O)[O-])cc1Cl,outcome,[9],inactive
same,outcome,[10],inactive
same,outcome,[11],inactive
same,outcome,[7],inactive
same,outcome,[8],inactive
same,outcome,[12],inactive
same,outcome,[1],inactive
same,outcome,[5],inactive
C[Si](Cn1cncn1)(c1ccc(F)cc1)c1ccc(F)cc1,AC50,NCBI gene 100848466,25 µM (active)
same,outcome,[1],inactive
same,outcome,PGR (gene 5241),inactive
CCOP(=O)(OCC)Oc1cc(C)nc(C(C)C)n1,outcome,NCBI gene 100848466,inactive
same,outcome,[4],inactive
same,outcome,[1],inactive
same,outcome,PGR (gene 5241),inactive
same,outcome,[2],inactive
C#CC(C)(C)NC(=O)c1cc(Cl)cc(Cl)c1,outcome,NCBI gene 100848466,inactive
same,outcome,[5],inactive
CNC(=O)Oc1cccc2c1OC(C)(C)O2,outcome,[10],inactive
CC[C@H](C)[C@H]1O[C@]2(C=C[C@@H]1C)C[C@@H]1C[C@@H](C/C=C(\C)[C@@H](O[C@H]3C[C@H](OC)[C@@H](O[C@H]4C[C@H](OC)[C@@H](NC)[C@H](C)O4)[C@H](C)O3)[C@@H](C)/C=C/C=C3\CO[C@@H]4[C@H](O)C(C)=C[C@@H](C(=O)O1)[C@]34O)O2,AC50,[13],26.4 µM (active)
same,outcome,[14],inactive
same,outcome,[10],inactive
same,outcome,PGR (gene 5241),inactive
CCOC(=O)CC(SP(=O)(OC)OC)C(=O)OCC (stereo unspecified),outcome,NCBI gene 100848466,inactive
same,outcome,[1],inactive
same,outcome,[5],inactive
same,outcome,PGR (gene 5241),inactive
same,outcome,[2],inactive

# From PubChem BioAssay (EPA / NIEHS)
